Compounds with a hit are over-represented: about 1.9% of the library has one in this group of screens.
PLCb3 inh: PLC-beta3 (human) inhibition, primary screen; Q01970; Purified PLC-beta3, fluorogenic substrate, fluorescence; inhibition, % at 12.2 µM; 0.18% of 370,000 active; AID 720704; in the data active = inhibition above about 11%;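 also: 0% = median of compound wells on plate and 100% = full blocker control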
Target sequence (Q01970 whole entry, looked up): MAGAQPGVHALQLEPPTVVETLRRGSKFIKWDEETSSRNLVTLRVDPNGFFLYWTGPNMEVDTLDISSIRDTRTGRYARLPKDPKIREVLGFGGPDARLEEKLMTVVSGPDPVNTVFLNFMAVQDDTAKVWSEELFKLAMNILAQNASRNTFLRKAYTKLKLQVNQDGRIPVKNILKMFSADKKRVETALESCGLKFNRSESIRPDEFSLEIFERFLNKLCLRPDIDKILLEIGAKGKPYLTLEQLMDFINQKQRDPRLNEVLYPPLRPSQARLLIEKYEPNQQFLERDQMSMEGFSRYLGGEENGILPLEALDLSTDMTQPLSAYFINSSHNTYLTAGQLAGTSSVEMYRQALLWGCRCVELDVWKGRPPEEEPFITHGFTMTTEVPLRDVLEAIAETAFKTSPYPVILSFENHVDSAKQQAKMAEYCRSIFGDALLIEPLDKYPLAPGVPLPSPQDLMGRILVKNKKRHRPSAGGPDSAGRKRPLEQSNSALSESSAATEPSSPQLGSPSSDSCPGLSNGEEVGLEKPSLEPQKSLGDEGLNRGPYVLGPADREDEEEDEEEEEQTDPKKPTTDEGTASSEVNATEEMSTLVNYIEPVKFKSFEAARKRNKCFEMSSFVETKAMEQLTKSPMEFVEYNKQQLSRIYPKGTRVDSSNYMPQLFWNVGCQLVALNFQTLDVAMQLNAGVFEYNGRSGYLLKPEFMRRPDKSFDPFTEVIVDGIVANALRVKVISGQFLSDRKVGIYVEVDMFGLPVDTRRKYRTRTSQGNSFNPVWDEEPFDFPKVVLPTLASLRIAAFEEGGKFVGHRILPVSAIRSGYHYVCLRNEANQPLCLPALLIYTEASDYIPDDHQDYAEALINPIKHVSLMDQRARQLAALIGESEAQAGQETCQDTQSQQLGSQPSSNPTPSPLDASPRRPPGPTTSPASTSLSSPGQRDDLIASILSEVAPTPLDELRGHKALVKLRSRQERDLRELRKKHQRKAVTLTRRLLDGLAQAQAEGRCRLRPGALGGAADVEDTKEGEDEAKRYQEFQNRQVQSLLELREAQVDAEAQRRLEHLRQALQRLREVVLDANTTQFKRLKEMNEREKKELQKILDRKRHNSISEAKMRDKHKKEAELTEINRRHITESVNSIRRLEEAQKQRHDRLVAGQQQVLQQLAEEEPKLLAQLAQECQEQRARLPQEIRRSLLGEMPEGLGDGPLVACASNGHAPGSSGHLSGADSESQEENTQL
MsrA act: activates bovine MsrA enzyme | activation, % at 10.6 µM | purified bovine MsrA, absorbance read-out | 0.3% of 360,000 active | AID 602163; in the data active = activation above about 7.5%;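 also: 0% = vehicle and 100% = reference activator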
PLCg1 inh: PLC-gamma1 (human) inhibition, primary screen; P19174; 0.84% of 370,000 active; AID 720700; inhibition, % at 12.2 µM; purified PLC-gamma1, fluorogenic substrate, fluorescence; in the data active = inhibition above about 9.5%
MsrA inh: inhibits bovine methionine sulfoxide reductase A; purified bovine MsrA, absorbance read-out; inhibition, % at 15.5 µM; 0.75% of 360,000 active; AID 651718; in the data active = inhibition above about 4.5%;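 also: 0% = vehicle wells with enzyme and 100% = reference inhibitor wells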
MsrA activ conf: bovine methionine sulfoxide reductase A activation confirmed; shares compounds with MsrA act; purified bovine MsrA, absorbance read-out; activation, % at 10.6 µM; 12% of 1,000 active; AID 602270; in the data active = activation above about 4%;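 also: enzyme coupled to thioredoxin and thioredoxin reductase with NADPH; 0% = vehicle wells and 100% = reference activator wells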
An asterisk follows results filed as active; · = no result given; ! = a repeat was not active.

SMILES	PLCb3 inh	MsrA act	PLCg1 inh	MsrA inh	MsrA activ conf
Cn1ccsc1=NC(=O)c1ccc([N+](=O)[O-])o1	-3	8.8*	4	1	1
COc1cc2c(cc1NC(=O)CN(C)Cc1ccc(OC)c(OC)c1)oc1ccccc12	-4	-7	-2	4.6*	·
O=C(c1ccccc1)N1CCN(C(=O)c2cc3ccccc3o2)CC1	2	7.7*	1	-1	-1
CC(C)c1ccc(Nc2n[nH]c(=S)s2)cc1	4	8.6*	2	1	0
COCC(=O)Nc1cccc2ccccc12	1	11*	3	2	-1
CCOc1ccc(CC2S/C(=N/N=C/c3ccco3)NC2=O)cc1 (stereo unspecified)	-6	-3	1	4	·
COc1ccc(-c2csc(NC(=O)c3ccccc3NS(=O)(=O)c3ccc(F)c(F)c3)n2)cc1	-51	15*	-37	2	-4
CCCCCn1cnc2sc(CC)cc2c1=O	0	14*	-1	-1	3
CCc1nn(CC(=O)NCCCN2CCOCC2)c(=O)c2cc3cc(F)ccc3n12	-29	7.9*	1	1	-1
COc1ccc(OC)c(CN2C(=O)CSCC2(C)C(=O)NCc2ccccc2)c1 (stereo unspecified)	12*	·	3	1	·
COc1ccc2nc(-c3ccc(CN4CCC(c5nc6ccccc6[nH]5)CC4)cc3)c(-c3ccccc3)nc2c1	-58	·	-49	-1	·
Fc1ccc(-c2nc3ccc(Br)cn3c2Cc2cccc(F)c2)cc1	-12	-1	-4	1	·
O=C(NCSc1ccnc(SCNC(=O)c2ccc(F)cc2)n1)c1ccc(F)cc1	-1	8.5*	0	1	2
Cc1ccc(NC(=O)C(C)c2ccc([N+](=O)[O-])cc2)cc1Cl (stereo unspecified)	2	20*	3	-1	0
O=C(Nc1ccc(C(F)(F)F)cc1)OC1CCC12CCCCC2 (stereo unspecified)	1	·	1	·	·
CCCc1nnn(S(=O)(=O)c2ccc([N+](=O)[O-])cc2)c1CCC	13*	-2	12*	0	·
CN(Cc1ccccc1)C(=O)c1cccc(NC(=O)C2CCCN(C(=O)OC(C)(C)C)C2)c1 (stereo unspecified)	0	7.7*	3	-1	-2
CCOc1ccc(-c2nc(-c3ccc(OC)cc3)no2)cc1OCC	3	7.9*	-1	0	0
CCOC(=O)C(Oc1ccc2c(-c3ccccc3)cc(=O)oc2c1C)c1ccccc1 (stereo unspecified)	-2	8.0*	-8	0	0
COCc1cc(=O)[nH]c(=S)[nH]1	6	9.9*	5	1	5.0*
CC(C)(C)n1nc(C2CC2)c(Br)c1NC(=O)c1ccc(Cl)cc1	-1	·	2	1	·
COc1ccc(CCNS(=O)(=O)c2ccc(C3CNC(=O)C3)cc2)cc1OC (stereo unspecified)	0	9.5*	-1	0	-2
CCOC(=O)c1cnc2nc(COc3ccccc3)[nH]n2c1=O	1	12*	-1	-1	-3
O=C(N/N=C/c1ccc(-c2cccc([N+](=O)[O-])c2)o1)c1cccs1	-5	-5	2	1	·
c1ccc(Sc2nc(N3CCCCC3)nc(N3CCCCC3)n2)nc1	-1	9.3*	0	-1	1
SMILES	PLCb3 inh	MsrA act	PLCg1 inh	MsrA inh	MsrA activ conf
O=C(C1CC(=O)N(c2ccc3c(c2)OCCO3)C1)N1CCN(c2ccccc2)CC1 (stereo unspecified)	-6	9.4*	-1	0	0
Fc1ccc(-c2nc3ccc(Br)cn3c2Cc2cccc(Cl)c2)cc1	-11	8.2*	-8	0	-2
COC(=O)[C@]12C[C@H](CC(=O)NCCC(C)C)C(=O)N(Cc3ccc(Cl)cc3Cl)C1=C[C@H](COCc1ccccc1)O[C@@H]2C	4	·	1	·	·
Cc1c(NC(=S)N/N=C/c2ccc(Br)cc2)c(=O)n(-c2ccccc2)n1C	-8	-5	-3	3	·
CC(NC(=O)COC(=O)C1=NN(c2ccccc2)C(=O)CC1)c1ccccc1 (stereo unspecified)	0	-8	1	0	·
O=C(c1cn(-c2ccccc2)nc1-c1ccccc1)N1CCOCC1	2	0	2	1	·
CCC(C)[C@H](NC(=O)N1CCCC1)C(=O)OC (stereo partly specified)	3	-3	8	0	·
O=C(OC1CC2CCC(C1)[N+]21CCCC1)C(O)(c1ccccc1)c1ccccc1 (stereo unspecified)	7	·	8	·	·
Cc1no[n+]([O-])c1COc1cccc(/C=N/Nc2nncn2N)c1	-10	12*	3	1	-3
COc1cc(NC(=O)c2ccc(C)cc2)c(OC)cc1NC(=O)CN1CCCCC1	-19	-3	-17	2	·
CCOc1ccc(-n2ccnc2)nn1	-3	8.1*	3	0	-3
COc1ccc(C=O)cc1-c1cc(C(C)=O)c2n(c1=O)CCC2	0	·	0	·	·
CCCCn1c(=O)c(F)cn(Cc2ccc(OC)c([N+](=O)[O-])c2)c1=O	3	2	4	2	·
COc1ccc(C2CC(=O)C(c3cc(OC)c(OC)c(OC)c3)=CN2Cc2ccccc2)cc1 (stereo unspecified)	-51	·	-38	0	·
CC1CN(c2ccccc2)c2nc3c(c(=O)[nH]c(=O)n3C)n2C1 (stereo unspecified)	-6	-2	2	1	·
CCC(C)[C@H](NC(=O)N1CCC(C)CC1)C(=O)OC (stereo partly specified)	-4	14*	-2	1	1
Cc1cc(C)c2c(n1)nn1c(N3CCN(c4ccccc4C)CC3)cc(C)nc21	-47	7.7*	-36	1	-1
CC(C)CCN1CCC(CN2C(=O)C(=O)NC[C@@H]2CC(C)C)CC1	0	12*	0	1	1
COc1ccc(S(=O)(=O)Nc2ccc3c(c2)C(=O)N([C@H](C)CO)C[C@H](C)[C@H](CN(C)C(=O)Nc2ccc(F)cc2)OCCCC[C@@H](C)O3)cc1	4	·	1	0	·
CCN(CC)C(=O)C1=C(C)N(CCC2=CCCCC2)C(=O)C(CC(=O)NCC2CCCCC2)C1 (stereo unspecified)	4	-2	0	-1	·
CCOc1ccc(N2C(=O)CC(Sc3nc(-c4cccs4)cc(C(F)(F)F)c3C#N)C2=O)cc1 (stereo unspecified)	-45	10*	-41	2	-2
O=C(CSc1nc2cc(Cl)ccc2s1)c1cc2ccccc2o1	-30	9.9*	-13	2	-2
Nc1[nH]c(C(=O)c2ccccc2)c(-c2cccc3ccccc23)c1C(=O)NCc1ccc(F)c(F)c1	-9	·	-6	0	·
COCCN1C(=O)C2=C(C1=O)C1N(C)c3ccccc3[C@@]13C[C@@H](CO)N(S(=O)(=O)c1ccc(OC)cc1)C3=N2 (stereo partly specified)	0	·	0	·	·
C[C@@H]1CN([C@H](C)CO)C(=O)CCCn2cc(nn2)CO[C@H]1CN(C)C(=O)Oc1ccccc1	3	·	5	1	·
SMILES	PLCb3 inh	MsrA act	PLCg1 inh	MsrA inh	MsrA activ conf
CCNC(=O)N1CCN(c2ccc(N3CCN(C(=O)NCC)[C@@H](C)C3)c(C)c2)[C@@H](C)C1	1	·	-1	-1	·
CCOc1ccccc1-c1nc(-c2ccncc2)no1	1	8.4*	2	-1	-1
CCN1CCN(Cc2ccc(NC(=O)c3ccc(C)c(NC(=O)C[C@@H]4NC(=O)[C@H](Cc5ccccc5)NC4=O)c3)cc2C(F)(F)F)CC1	-6	7.7*!	7	1	-3
COC(=O)C1=C(C)N(Cc2ccccc2C(F)(F)F)C(=NCc2cccc(C(F)(F)F)c2)NC1c1cccc(Cl)c1 (stereo unspecified)	5	·	4	-2	·
CCOC(=O)Nc1cc(OC)cc2ccc(C)nc12	-1	-1	-4	0	·
COc1cc(C2CC(=O)Oc3cc(O)ccc32)cc(OC)c1OC (stereo unspecified)	-4	-3	0	1	·

Source: PubChem (The Scripps Research Institute Molecular Screening Center)
